PubChem BioAssay AID651814 (National Center for Advancing Translational Sciences (NCATS), 2012)
Several values for one entry are separate records, joined by “and”; a condition that tells them apart may be missing. Equal entries are not always repeated. Hit rate of the full screen: of about 2,100 compounds, about 590 (28%) were called active. About 42% were inconclusive and are not listed. The call rests on the fitted dose curve; in most records, active means well fitted inhibition curve with a large enough effect; inconclusive means small, poorly fitted or top-dose-only effect; inactive means flat fitted curve, though single readings scatter. Some of the results follow.

Target: DNA dC->dU-editing enzyme APOBEC-3F (Homo sapiens) (UniProt Q8IUX4)
Sequence (Q8IUX4 whole entry, looked up): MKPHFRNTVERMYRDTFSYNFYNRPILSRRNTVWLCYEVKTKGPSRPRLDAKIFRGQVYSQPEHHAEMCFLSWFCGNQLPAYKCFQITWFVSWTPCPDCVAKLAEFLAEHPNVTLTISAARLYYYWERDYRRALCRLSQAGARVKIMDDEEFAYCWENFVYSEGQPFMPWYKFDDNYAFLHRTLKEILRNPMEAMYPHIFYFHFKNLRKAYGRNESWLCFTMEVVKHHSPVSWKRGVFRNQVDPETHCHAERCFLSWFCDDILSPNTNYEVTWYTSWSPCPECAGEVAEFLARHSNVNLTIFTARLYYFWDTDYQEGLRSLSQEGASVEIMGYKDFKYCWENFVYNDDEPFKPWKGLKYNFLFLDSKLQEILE
Test: qHTS for inhibitors of Vif-A3F interactions: Cherry picks; further: nearly all actives have a fitted effect of over 70% in size;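 on max response: % of control where 0% means no effect; active compounds raise eYFP fluorescence by blocking Vif-driven A3F loss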
Conditions: HeLa A3F-eYFP + Vif (tagged APOBEC3F with the HIV-1 protein that degrades it), eYFP fluorescence, 24 h
How it was run: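 HeLa cells stably expressing A3F-eYFP plus Vif, cultured overnight, then exposed to compounds at several concentrations for 24 h at 37 deg C. Reduced Vif-driven degradation read as rising eYFP fluorescence (488 nm ex/500-530 nm em) by laser-scanning cytometry; MG132 as positive control.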
Potency means the concentration at half of the fitted maximal effect.

Structure (SMILES)	max response	Potency
Cc1cc(N(C)C)c(C)cc1/C=C/c1ccnc2ccccc12	–	18.4 µM (active)
CCn1c(/C=C/c2ccc([N+](=O)[O-])o2)nc2ccccc2c1=O	–	3.26 µM (active)
Cc1ccc(-c2cc(C(=O)N/N=C/C(Br)=C/c3ccccc3)n[nH]2)o1	-23.7% (inactive)	–
COCc1ccc(O)c2ncccc12	1.62% (inactive)	–
COC(=O)C1=C(Nc2ccc(C)cc2)C=C(C)C(C(=O)OC)C1c1cccc(OC)c1 (centres undefined)	-20.5% (inactive)	–
N#Cc1cccn1-c1nccc(-c2cccs2)n1	–	12.5 µM (active)
CN(C)CCCNc1cc(N2CCN(C3CCCCC3)CC2)c2noc3c2c1C(=O)c1ccccc1-3	–	9.2 µM (active)
CC1(C)CC(=O)C(C=Nc2cc(C(=O)c3ccccc3)ccc2N)=C(O)C1	-20.7% (inactive)	–
CC(=O)Nc1ccc(S(=O)(=O)Nc2nc3ccccc3nc2Nc2ccc(N)cc2)cc1	-0.838% (inactive)	–
CC(=O)c1sc2nc(-c3cccs3)cc(C(F)(F)F)c2c1N	–	7.31 µM (active)
CCOC(=O)COn1c(=O)c(-c2ccc(Br)cc2)[n+]([O-])c2ccccc21	3.1% (inactive)	–
CCOc1ccccc1C1CC(c2cccs2)=NN1S(C)(=O)=O (centres undefined)	-22.3% (inactive)	–
CCOC(=O)c1c(C)sc(-c2c(-c3ccccc3)[nH]c3[nH]c(=O)[nH]c(=O)c23)c1O	-22.6% (inactive)	–
CC(=O)Oc1cccc(N2C(=O)c3cccc4c([N+](=O)[O-])ccc(c34)C2=O)c1	–	14 µM (active)
N#C/C(=C/c1ccc2c(c1)OCO2)C(=O)Nc1ccc(O)cc1	-28.5% (inactive)	–
COc1ccc(NC(=S)Nc2ncccc2C)c(OC)c1	0.806% (inactive)	–
CCOC(=O)C1CCCN(C(=O)c2ccc3nc(-c4cccc(OC)c4)oc3c2)C1 (centres undefined)	-18.5% (inactive)	–
Cc1c(Cl)cccc1-c1ccc(/C=C(\C#N)c2nc3ccccc3[nH]2)o1	–	20.6 µM (active)
O=C(NC(=S)Nc1ccccc1N1CCCCC1)c1ccccc1	-2.38% (inactive)	–
Cc1nnc(NC(=O)c2sc3nc(-c4cccs4)cc(C(F)(F)F)c3c2N)s1	–	7.31 µM (active)
Cc1nc(NC(=O)/C=C/c2ccco2)sc1C	-21.9% (inactive)	–
Cc1onc(-c2c(F)cccc2Cl)c1C(=O)O/N=C(\N)c1ccc([N+](=O)[O-])o1	-3.32% (inactive)	–
Cc1ccc(S(=O)(=O)c2cc3ccccc3oc2=Nc2ccc3c(c2)OCO3)cc1	-1.94% (inactive)	–

Structure (SMILES)	max response	Potency
COc1cc(/C=C2\SC(=S)N(Nc3ncc(C(F)(F)F)cc3Cl)C2=O)ccc1O	–	18.4 µM (active)
NNC(=S)Nc1c(F)cc(F)cc1Br	1.43% (inactive)	–
Cn1cc(C2=C(c3ccc(Cl)cc3Cl)C(=O)NC2=O)c2ccccc21	–	2.91 µM (active) and 14.6 µM (active)
COC(=O)C1=COC(C)C2CN3CCc4c([nH]c5cc(OC)c(OC)cc45)C3CC12 (centres undefined)	-8.29% (inactive)	–
Cc1cc(C)c(/C=C2\C(=O)Nc3ccccc32)[nH]1	–	16.4 µM (active)
Cc1ccc(C(=O)CCC(=O)OCC(=O)Nc2ccccc2SCC#N)cc1	-8.08% (inactive)	–
CCCN(CCC)c1ccc(/C=C/c2ccnc3ccccc23)cc1	–	7.31 µM (active)
O=C1c2ccccc2-c2onc3c(N4CCN(C5CCCCC5)CC4)cc(NCCO)c1c23	–	3.66 µM (active)
COc1ccc(-c2nc3cnccn3c2NC2CCCCC2)cc1-c1cccc(Cl)c1	-28.6% (inactive)	–
Cc1cc(C)n(S(=O)(=O)/C=C/c2ccccc2)n1	-7.92% (inactive)	–
CC(=O)Nc1ccc(S(=O)(=O)Nc2nc3ccccc3nc2Sc2nncn2C)cc1	-12.8% (inactive)	–
COc1cc(/C=N/Nc2ccc(Cl)nn2)cc(OC)c1O	2.03% (inactive)	–
CCn1c2ccccc2c2cc(NC(=O)CNCc3ccccc3OC)ccc21	-24.7% (inactive)	–
N#Cc1c(-c2ccccc2F)cc(C2CC2)nc1SCC(=O)c1cccs1	–	17.7 µM (active)
CN(C)CCNc1ccc2ncn3c4ccc(O)cc4c(=O)c1c23	–	20.6 µM (active)
O=[N+]([O-])c1ccc(N/N=C/c2sc(N3CCOCC3)nc2-c2ccccc2)c(S(=O)(=O)Nc2ccccc2Cl)c1	–	9.2 µM (active)
CCOC(=O)c1c(NC(=O)CSc2nc3ccc(OC)cc3[nH]2)sc2c1CC(C)(C)NC2(C)C	-17.3% (inactive)	–
Cc1cnc(NC(=O)CC(C)c2ccccc2)s1 (centres undefined)	-26.1% (inactive)	–
Nc1ccc(/C=C/c2cc(Cl)nc3ccccc23)cc1	–	18.4 µM (active)
N=C1S/C(=C\c2ccc(-c3cccc(Cl)c3)o2)C(=O)N1c1nccs1	–	18.4 µM (active)
c1ccc2[nH]c(NN=C3CCCCCC3)nc2c1	2.02% (inactive)	–
CCOC(=O)c1c(Nc2ccc(Cl)cc2)sc(/C=C2\C=Nc3ccccc32)c1O	–	14.6 µM (active)
CCN(CC)c1ccc(/C=C/c2ccnc3ccccc23)cc1	–	6.51 µM (active)

Structure (SMILES)	max response	Potency
CN(C)c1ccc(/C=C/c2ccnc3c(Cl)cccc23)cc1	–	4.11 µM (active)
CC[n+]1c(/C=C/Nc2ccccc2)oc2ccc(OC)cc21	–	20.6 µM (active)
CC(=O)Nc1ccc(NC(=O)C/C(C)=N/NC(N)=S)cc1	0.646% (inactive)	–
CC[n+]1c(/C=C/N(C)c2ccccc2)oc2ccc(F)cc21	–	11.2 µM (active)
N#C/C(=C\c1ccc([N+](=O)[O-])o1)c1nc2ccccc2[nH]1	–	5.17 µM (active)
CCCCN1C(=O)/C(=C2/Sc3ccccc3N2C)S/C1=N\c1ncn[nH]1	–	18.4 µM (active)
CN1C2=CC=CC=CC2=[N+](C)C12C([N+](=O)[O-])=CC(=[N+]([O-])[O-])C=C2[N+](=O)[O-] (centres undefined)	-0.344% (inactive)	–
O=C(NCC1CCCO1)c1nn2c(C(F)(F)F)cc(-c3cc(Br)cs3)nc2c1Br (centres undefined)	–	11.6 µM (active)
Cc1ccc(NC(=S)Nc2ccccn2)c(C)c1	1.92% (inactive)	–
Cc1ccc(NC(=O)CSc2n[nH]c(-c3ccccn3)n2)cc1	-3.6% (inactive)	–
c1cncc(-c2nc(NCc3cccs3)c3ccccc3n2)c1	-5.9% (inactive)	–
COc1ccc(NC(=O)CSc2nc3c(oc4ccccc43)c(=O)n2Cc2ccco2)cc1Cl	–	14.6 µM (active)
CN(C)c1ccc(/C=C2\SC(N3CCCCC3)=NC2=O)cc1	–	16.4 µM (active)
CN1CCCc2cc(/C=C/c3ccnc4ccccc34)ccc21	–	4.11 µM (active)
Cc1ccc(NC(=O)Cc2ccc(-n3cccc3)cc2)c(C)c1	-1.25% (inactive)	–
CCOc1ccc(-c2cc(C(=O)N/N=C(\C)c3cccnc3)c3ccccc3n2)cc1	-8.69% (inactive)	–
O=C(NCc1ccccc1)c1cccc2c1C(=O)c1ccc(/C=C/c3ccccc3)cc1S2(=O)=O	–	16.4 µM (active)
N#C/C(=C/c1ccc(N2CCOCC2)o1)C(=O)NC1CCCCC1	–	16.4 µM (active)
O=C(O)c1ccc(-c2ccc(/C=N/Nc3ccc([N+](=O)[O-])cc3)o2)cc1	–	15.8 µM (active)
Cc1cc(C(F)(F)F)c(C#N)c(SCC(=O)Nc2nc3ccccc3s2)n1	–	20.6 µM (active)
CCOc1cc(/C=C(/C#N)C(=O)Nc2ccc(O)cc2)cc(Br)c1O	–	15.8 µM (active)
CCC(=O)Nc1nc2ccc(NC(=O)c3cc(OC)c(OC)c(OC)c3)cc2s1	-4.22% (inactive)	–
NNC(=O)c1cc2sccc2s1	-9.98% (inactive)	–

Structure (SMILES)	max response	Potency
COc1cc(/C=C2/SC(=Nc3ccc(O)cc3)NC2=O)ccc1O	–	16.4 µM (active)
Cc1[nH]c2ccccc2c1/C=C/c1ccc2ccccc2n1	–	7.31 µM (active)
O=C(Nc1nc(-c2ccccn2)cs1)C1CCCC1	-4.77% (inactive)	–
CCCNc1c(F)c(F)c2c(C)c3ccccc3nc2c1F	–	14 µM (active)
CCCCN(C(=O)c1ccc([N+](=O)[O-])s1)c1c(N)n(CCCC)c(=O)[nH]c1=O	3.55% (inactive)	–
CCN(CC)c1ccc2c(c1)OC(N)=C(C#N)C2c1cccnc1 (centres undefined)	–	17.7 µM (active)
Cc1ccc(NC2=C(Cl)C(=O)N(C3CCCCC3)C2=O)cc1	-3.54% (inactive)	–
COc1ccc(CCNC(=O)CC2(CC3=NS(=O)(=O)c4ccccc4N3)CCCC2)cc1OC	-0.97% (inactive)	–
C[n+]1ccc(/C=C/c2c[nH]c3ccccc23)cc1	–	9.2 µM (active)
C=C(C)CNC(=S)N/N=C1\CCCCc2ccccc21	0.867% (inactive)	–
NC(=O)CSc1nc2c(sc3ccccc32)c(=O)n1CCCC(=O)NCC1CCCO1 (centres undefined)	3.7% (inactive)	–
COc1c(-c2ccc(O)c(O)c2)oc2cc(O)cc(O)c2c1=O	–	14 µM (active)
O=C(Cc1nc2ccccc2[nH]c1=O)c1ccc(Cl)cc1	–	18.4 µM (active)
Nc1ccc2nc(-c3ccccc3)c(-c3ccccc3)nc2c1	-17.1% (inactive)	–
COc1cc(/C=C2\SC(=S)N(NC(=O)c3ccccc3OC)C2=O)ccc1O	-7.76% (inactive)	–
Cc1ccc2nc3c(cc(S(=O)(=O)c4ccccc4)c(=N)n3Cc3ccco3)c(=O)n2c1	-15.4% (inactive)	–
CCN(CC)C(=O)Cn1c(C)c(/C=C/c2cc[n+](C)cc2)c2ccccc21	–	11.2 µM (active)
COc1cc(C=C2C(=O)c3ccccc3C2=O)cc(OC)c1OC	-7.21% (inactive)	–
N#C/C(=C/c1ccc(-c2ccc([N+](=O)[O-])cc2)o1)C(=O)Nc1nc(-c2cccs2)cs1	-8.39% (inactive)	–
CNC(=S)N/N=C/c1ccc(N2CCOCC2)s1	-10.3% (inactive)	–
